We go through 13 compounds from PubChem BioAssay (NCATS).

Activity calls are given as the source filed them. Calls come from the whole dose curve; as a rule, active = well fitted curve in the direction sought with a large enough effect (not every such curve was filed as active); inconclusive = small, poorly fitted or top-dose-only effect, or effect the other way, or another doubt; inactive = no such curve, though single readings can be large or run the other way.

Sequence of Pyruvate kinase PKM (Homo sapiens) (P14618 whole entry, looked up): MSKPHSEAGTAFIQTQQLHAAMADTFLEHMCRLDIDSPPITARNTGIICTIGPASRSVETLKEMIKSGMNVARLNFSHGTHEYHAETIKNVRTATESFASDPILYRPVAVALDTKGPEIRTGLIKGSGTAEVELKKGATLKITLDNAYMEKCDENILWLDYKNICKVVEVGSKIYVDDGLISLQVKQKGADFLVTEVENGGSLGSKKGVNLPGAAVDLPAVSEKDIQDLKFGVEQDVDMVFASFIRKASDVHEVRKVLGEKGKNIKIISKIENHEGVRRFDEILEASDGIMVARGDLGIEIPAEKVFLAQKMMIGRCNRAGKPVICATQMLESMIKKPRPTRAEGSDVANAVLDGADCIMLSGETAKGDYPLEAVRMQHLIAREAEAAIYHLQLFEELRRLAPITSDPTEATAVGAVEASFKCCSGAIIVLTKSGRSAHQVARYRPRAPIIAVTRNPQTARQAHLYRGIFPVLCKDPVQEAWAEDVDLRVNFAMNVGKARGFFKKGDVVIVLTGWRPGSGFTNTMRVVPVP

This assay addresses Pyruvate kinase PKM (Homo sapiens) (UniProt P14618). In words: qHTS Assay for Activators of Human Muscle Pyruvate Kinase (AID 954).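 Note: 0% = uninhibited enzyme and -100% = no enzyme or full thiadiazolimine inhibition.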 The note with it: purified human muscle pyruvate kinase, luciferase-coupled luminescence, 1 h; series mostly up to 57.5 µM; activity change, negative = inhibition: at the top concentration. In a few lines: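 Screening used highly purified human pyruvate kinase M2 under submaximal activity, with PEP at its Km and ADP below Km. After an hour at room temperature, ATP was read by luciferase luminescence.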
In general terms: Quantitative high-throughput screening tests each substance at several concentrations.
Regarding `O=c1[nH]c2cc(Cl)ccc2c(O)c1-c1ccc(Oc2ccccc2)cc1`, the “activity change, negative = inhibition” value was -7.38% (inactive). For `O=C(O)Cc1c[nH]c2ccc(O)cc12`, the “activity change, negative = inhibition” value was -4.6% (inactive). Same read-out and setting: then `CCCn1c(=O)c2[nH]c(-c3ccc(S(=O)(=O)O)cc3)nc2n(CCC)c1=O`, with -3.8% (inactive); and `O=S(=O)(c1cccc2c(Cl)cccc12)N1CCCNCC1`, with -20.6% (inactive). With `Cc1ccc([N+](=O)[O-])cc1S(=O)(=O)N(C)C`, the result was inactive. For `Cc1cc2c(cc1Cl)N(C(=O)Nc1ccnc3ccccc13)CC2`, the “activity change, negative = inhibition” value was -11.5% (inactive). Same read-out and setting: the result for `Nc1nc2[nH]c(=O)cnc2c(=O)[nH]1` reads -2.82% (inactive). `COc1cc(CNC(=O)CCCCCCC(C)C)ccc1O`: the “activity change, negative = inhibition” value was -4.84% (inactive). Consider `COc1ccc2c(c1)c(CC(=O)O)c(C)n2C(=O)c1ccccc1`, for which the “activity change, negative = inhibition” value was -7.77% (inactive). As for `COc1ccccc1N1CCN(CCN(C(=O)c2ccc(F)cc2)c2ccccn2)CC1`, the “activity change, negative = inhibition” value was -6.1% (inactive). In the case of `O=c1[nH]c2ccccc2c2ccccc12`, the “activity change, negative = inhibition” value was -11.7% (inactive). Same read-out and setting: the result for `CCCOC(=O)c1c(-c2ccccc2)nc(CC)c(C(=O)SCC)c1CCC` reads -21.7% (inactive). For the compound `CCCc1c(OCCCOc2ccc(OCC(=O)O)cc2)ccc(C(C)=O)c1O`, the “activity change, negative = inhibition” value was -26.1% (inactive).
